Source: the supplement of paper PMC7595190
A number with no mark means an inactive call.

Tests used:
Test in all cases: CellTox Green cytotoxicity fluorescence relative to DMSO vehicle (fold of vehicle RFU); higher = more cell death (loss of membrane integrity), active = 2 or more
CMK = test system: CMK
Summary of the method: (§1)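 MV4-11, CMK and Kasumi-1 cells were plated in 96-well black optical-bottom plates at 4.0 × 10^4 cells per well, and CellTox Green reagent was added at the time of seeding. Single compounds from the Selleckchem apoptosis library were diluted in DMSO and added at final concentrations of 0.01, 0.1 and 1 µM, with 0.1% DMSO as vehicle. Plates were kept at 37 °C and 5% CO2 and read at 24, 48 and 72 h (Ex 485 nm, Em 520 nm). Cytotoxicity reflects loss of membrane integrity and is given as fluorescence relative to the DMSO vehicle, expressed as fold.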

Kasumi-1 = test system: Kasumi-1
Summary of the method: as §1

MV4-11 = test system: MV4-11
Summary of the method: as §1

Compound	CellTox Green cytotoxicity fluorescence (CMK; 0.01 µM, 24 h)	CellTox Green cytotoxicity fluorescence (CMK; 0.01 µM, 48 h)	CellTox Green cytotoxicity fluorescence (CMK; 0.01 µM, 72 h)	CellTox Green cytotoxicity fluorescence (CMK; 0.1 µM, 24 h)	CellTox Green cytotoxicity fluorescence (CMK; 0.1 µM, 48 h)	CellTox Green cytotoxicity fluorescence (CMK; 0.1 µM, 72 h)	CellTox Green cytotoxicity fluorescence (CMK; 1 µM, 24 h)	CellTox Green cytotoxicity fluorescence (CMK; 1 µM, 48 h)	CellTox Green cytotoxicity fluorescence (CMK; 1 µM, 72 h)	CellTox Green cytotoxicity fluorescence (Kasumi-1; 0.01 µM, 24 h)	CellTox Green cytotoxicity fluorescence (Kasumi-1; 0.01 µM, 48 h)	CellTox Green cytotoxicity fluorescence (Kasumi-1; 0.01 µM, 72 h)	CellTox Green cytotoxicity fluorescence (Kasumi-1; 0.1 µM, 24 h)	CellTox Green cytotoxicity fluorescence (Kasumi-1; 0.1 µM, 48 h)	CellTox Green cytotoxicity fluorescence (Kasumi-1; 0.1 µM, 72 h)	CellTox Green cytotoxicity fluorescence (Kasumi-1; 1 µM, 24 h)	CellTox Green cytotoxicity fluorescence (Kasumi-1; 1 µM, 48 h)	CellTox Green cytotoxicity fluorescence (Kasumi-1; 1 µM, 72 h)	CellTox Green cytotoxicity fluorescence (MV4-11; 0.01 µM, 24 h)	CellTox Green cytotoxicity fluorescence (MV4-11; 0.01 µM, 48 h)	CellTox Green cytotoxicity fluorescence (MV4-11; 0.01 µM, 72 h)	CellTox Green cytotoxicity fluorescence (MV4-11; 0.1 µM, 24 h)	CellTox Green cytotoxicity fluorescence (MV4-11; 0.1 µM, 48 h)	CellTox Green cytotoxicity fluorescence (MV4-11; 0.1 µM, 72 h)	CellTox Green cytotoxicity fluorescence (MV4-11; 1 µM, 24 h)	CellTox Green cytotoxicity fluorescence (MV4-11; 1 µM, 48 h)	CellTox Green cytotoxicity fluorescence (MV4-11; 1 µM, 72 h)
CC(C)CC(NC(=O)C(Cc1ccccc1)CC(O)C(Cc1ccccc1)NC(=O)OC(C)(C)C)C(=O)NC(Cc1ccccc1)C(N)=O (centres undefined)	1	1	1.03	0.943	0.922	0.899	0.947	0.949	0.919	0.952	0.963	0.962	0.943	0.974	0.946	0.912	0.993	1	0.952	0.964	0.968	0.937	0.952	0.944	0.919	0.947	0.967
CN1CCN(CCCNc2ncc(Cl)c(-c3cc4c(C(=O)NC5CC5)cccc4s3)n2)CC1	0.99	0.985	0.953	0.97	0.978	0.95	0.956	0.993	1	0.943	0.931	0.891	0.958	0.947	0.949	0.953	1.03	1.01									
NS(=O)(=O)C#Cc1ccccc1 [Pifithrin-m]	0.969	0.96	0.939	1.01	1	0.998	1	1.04	0.96	0.994	0.986	0.979	1	0.98	0.98	0.987	0.985	0.983	0.989	1	1	0.994	0.987	0.979	1.02	1.02	1.03
c1ccc2c(CCNc3ccc(Nc4ccncc4)cc3)c[nH]c2c1 [Serdemetan]	0.966	0.966	0.987	0.95	0.971	1.05	0.925	1.67	2.28 (active)	0.983	0.933	0.904	0.969	0.964	0.955	1.01	1.45	1.77	0.97	0.948	0.953	0.929	0.918	0.946	1.21	3.08 (active)	3.17 (active)
O=C(COc1ccc(Cl)cc1)NC1CCC(NC(=O)COc2ccc(Cl)cc2)CC1 (centres undefined)	0.999	0.971	0.929	0.975	0.97	0.973	0.971	1.02	1.01	1.02	0.993	0.987	0.991	0.965	0.954	0.966	0.962	0.961	0.993	0.994	0.983	1.01	1.02	1.01	0.994	1.01	0.992
CC1(C)CCC(c2ccc(Cl)cc2)=C(CN2CCN(c3ccc(C(=O)NS(=O)(=O)c4ccc(N[C@H](CCN5CCOCC5)CSc5ccccc5)c(S(=O)(=O)C(F)(F)F)c4)cc3)CC2)C1 [Navitoclax]	0.932	0.931	0.932	1.24	1.36	1.36	1.62	2.39 (active)	2.07 (active)	1.04	1	1.05	1.22	1.53	1.7	1.57	2.07 (active)	2.11 (active)									
